Reference: ChEMBL document CHEMBL3988442, “University of Dundee, Small-Polar-MMV Screening Library” (2021)
The whole screen tested about 48,000 compounds, of which about 13,000 (27%) showed an effect of 50% or more. This is one part of the list.

system: Wolbachia pipientis; experiment: Anti-Wolbachia Cell-Based Screen; assay type: functional; parameters: scale not given: in the data most compounds retested in dose-response had high values; settings: 5 µM

Question: How did the “Percent Effect” value turn out when `CC(C)Nc1nc2c(c(NC3CC3)n1)CN(C(=O)c1ccncc1)CC2` was run?
Answer: 1.63%

Question: How did the “Percent Effect” value turn out when `CCc1nc(CN2CCCN(C(=O)C3CCOCC3)CC2)cs1` was run?
Answer: -0.509%

Question: Which “Percent Effect” value does the source give for `Cc1nc(CN2CCc3ncnc(C4CC4)c3CC2)cs1.O=C(O)C(F)(F)F` here?
Answer: -1.319%

Question: How did the “Percent Effect” value turn out when `Cc1ncncc1C(=O)N1C[C@H]2CC[C@@H]1CN(C(=O)c1ccncc1)C2` was run?
Answer: -6.558%

Question: `Cc1cc(CNC(=O)c2cn(CCC3CCCCN3)nn2)on1` (stereo unspecified) was tested. Which “Percent Effect” value did it give?
Answer: -16.72%

Question: `O=C(NCc1ccc(Cl)cc1Cl)NCC1(O)CCSC1` (stereo unspecified) was tested. Which “Percent Effect” value did it give?
Answer: -14.06%

Question: Which “Percent Effect” value does the source give for `COc1cccc(CCNC(=O)NC(C)C)c1O` here?
Answer: -0.2442%

Question: How did the “Percent Effect” value turn out when `CS(=O)(=O)CCNCc1ccc(OCc2ccncc2)cc1` was run?
Answer: 4.954%

Question: For `CN(C)C(=O)c1ccc(-c2cscn2)cc1`, which “Percent Effect” value is on record?
Answer: -9.809%

Question: How did the “Percent Effect” value turn out when `Cc1ccc(C(=O)N2CC[C@@H]3[C@H]2CCC(=O)N3CCN(C)C)cn1.O=C(O)C(F)(F)F.O=C(O)C(F)(F)F` was run?
Answer: 19.11%

Question: Which “Percent Effect” value does the source give for `O=C(Nc1cnccn1)[C@@H]1C[C@H]2OCC[C@H]2N(c2ncc(F)cn2)C1` here?
Answer: -10.05%

Question: Which “Percent Effect” value does the source give for `CCOCCC(=O)N(C)Cc1noc(C(C)C)n1` here?
Answer: -6.768%

Question: Which “Percent Effect” value does the source give for `COc1cccc(C2CCCN2C(=O)c2cc3c([nH]c2=O)CCC3)c1` (stereo unspecified) here?
Answer: 13.18%

Question: `CC(C)NCC1OCCc2cn(C)nc21.O=C(O)C(F)(F)F` (stereo unspecified) was tested. Which “Percent Effect” value did it give?
Answer: 25.68%

Question: `CCC(C)NC(=O)c1ccc(NC(=O)CCCn2cncn2)c(C)c1` (stereo unspecified) was tested. Which “Percent Effect” value did it give?
Answer: -0.8579%

Question: `CN1C(=O)CC2(CCN(Cc3cnn(C)c3)CC2)c2ccccc21` was tested. Which “Percent Effect” value did it give?
Answer: 0.9694%

Question: Which “Percent Effect” value does the source give for `O=C(CN1CCC2(CCCCC2)C1)NCC(F)(F)F` here?
Answer: -17.09%

Question: With `Cc1noc(C2CCCN2C(=O)C2CCC2)n1` (stereo unspecified) as the compound, how does the “Percent Effect” value read?
Answer: 124.3%

Question: Which “Percent Effect” value does the source give for `CCN1CCN(C(=O)C(C)N2CCN(Cc3nccn3C)CC2)CC1` (stereo unspecified) here?
Answer: 0.1033%

Question: With `CC(=O)N1CCC(c2ccnc(Nc3ccc(C)cn3)n2)C1` (stereo unspecified) as the compound, how does the “Percent Effect” value read?
Answer: 111.1%

Question: With `O=C(C1CCOC1)N1CCN(Cc2ccncc2)c2ncccc2C1` (stereo unspecified) as the compound, how does the “Percent Effect” value read?
Answer: 109.7%

Question: Which “Percent Effect” value does the source give for `COc1ccc2c(c1)C(C(=O)N(C)CCn1ccnc1C)CC(=O)N2` (stereo unspecified) here?
Answer: -6.574%

Question: `CCC(O)CN1CCN(C(=O)c2cccn2Cc2ccccc2)CC1` (stereo unspecified) was tested. Which “Percent Effect” value did it give?
Answer: -11.52%

Question: `COc1ccc(CNCC2CNc3ccnn3C2)cn1` (stereo unspecified) was tested. Which “Percent Effect” value did it give?
Answer: 96.76%

Question: With `CCNC(=O)NC(=O)CNC1(c2noc(C)n2)CCCC1` as the compound, how does the “Percent Effect” value read?
Answer: 91.61%

Question: Which “Percent Effect” value does the source give for `c1cc(CCN2CCC(NCc3ccsc3)CC2)ccn1` here?
Answer: -8.408%

Question: How did the “Percent Effect” value turn out when `CCc1ccc(C(=O)Nc2ccc3c(c2)N(C)CCN(C)C3)o1` was run?
Answer: 68.84%

Question: Which “Percent Effect” value does the source give for `CCc1cc(NCCNc2cccnc2)n2nccc2n1` here?
Answer: -9.581%

Question: How did the “Percent Effect” value turn out when `c1cc(CNCC2Cn3nncc3CO2)cs1` (stereo unspecified) was run?
Answer: 14.09%

Question: With `O=C(CN1CCCC1Cn1cncn1)NCCOc1ccccc1` (stereo unspecified) as the compound, how does the “Percent Effect” value read?
Answer: 108.3%

Question: `CN(C)c1cccc(C(=O)Nc2cn(C)c(=O)n(C)c2=O)c1` was tested. Which “Percent Effect” value did it give?
Answer: -7.07%

Question: `Cc1ccncc1C(=O)N1CC[C@@]2(O)CCN(C3CCCCC3)C[C@H]2C1` was tested. Which “Percent Effect” value did it give?
Answer: -0.1912%

Question: `CSc1ccccc1C(=O)N1CCN(C)C2(CCC(=O)N(C)CC2)C1` (stereo unspecified) was tested. Which “Percent Effect” value did it give?
Answer: 119%

Question: With `CC(=O)N1CC(c2ncn(C(C)C)n2)c2cc(C(=O)NC3CC3)ccc21` (stereo unspecified) as the compound, how does the “Percent Effect” value read?
Answer: -21.86%

Question: `Cc1c(C(=O)N2CCC(c3nc(C)n4ccsc34)CC2)cnn1C` was tested. Which “Percent Effect” value did it give?
Answer: 112.4%

Question: Which “Percent Effect” value does the source give for `COCC1c2nnn(C)c2CCN1C(=O)Cc1ccc2c(c1)OCO2` (stereo unspecified) here?
Answer: 20.75%

Question: How did the “Percent Effect” value turn out when `CCCOc1ccccc1C(N)CC(C)C` (stereo unspecified) was run?
Answer: -0.2003%

Question: `CCc1ccc(C(=O)NC(C)c2ccc(S(C)(=O)=O)c(F)c2)o1` (stereo unspecified) was tested. Which “Percent Effect” value did it give?
Answer: 2.681%

Question: For `CN(C)CCCN1CC2(CCN(C3CCCOC3)CC2)OC1=O` (stereo unspecified), which “Percent Effect” value is on record?
Answer: -5.756%

Question: How did the “Percent Effect” value turn out when `CCCc1nc(CNCC2CCCN2c2cccnn2)no1` (stereo unspecified) was run?
Answer: 124.8%

Question: How did the “Percent Effect” value turn out when `COc1ccc(NC(=O)NC(C)Cn2cccn2)cn1` (stereo unspecified) was run?
Answer: -4.158%

Question: With `CC1(C)CNC(=O)CN(C(=O)Cc2ccccc2)C1` as the compound, how does the “Percent Effect” value read?
Answer: 98.91%

Question: How did the “Percent Effect” value turn out when `Cc1[nH]ncc1CCCNC(=O)N1CCN2CCCCC2C1` (stereo unspecified) was run?
Answer: -2.363%

Question: How did the “Percent Effect” value turn out when `CN(Cc1nnc(-c2cccs2)o1)Cc1nc2c(s1)CCCC2` was run?
Answer: -3.278%

Question: `CC(=O)NCCc1ncnn1-c1ccc(F)c(Cl)c1` was tested. Which “Percent Effect” value did it give?
Answer: -4.574%

Question: With `CN(CC1(CO)CCCC1)C(=O)c1cc(COc2ccccc2F)[nH]n1` as the compound, how does the “Percent Effect” value read?
Answer: 101.7%

Question: Which “Percent Effect” value does the source give for `CC(C)c1nc2cc(NC(=O)Cn3ccc(=O)[nH]c3=O)ccc2o1` here?
Answer: -1.465%

Question: Which “Percent Effect” value does the source give for `CN1CCN(C(=O)[C@@H]2C[C@@H]3CCN(c4cccc(F)c4)C[C@H]3O2)CC1` here?
Answer: 96.73%

Question: For `Cc1noc(C(C)C)c1C(=O)NCc1cc(F)cc(F)c1`, which “Percent Effect” value is on record?
Answer: -8.359%

Question: Which “Percent Effect” value does the source give for `Clc1cncc(N2CCCC2c2nnc3n2CCCCC3)n1` (stereo unspecified) here?
Answer: 118.9%

Question: Which “Percent Effect” value does the source give for `Cc1nc(C)n(CC2CCCN(CC(=O)N3CCCC3)C2)n1` (stereo unspecified) here?
Answer: 118.1%

Question: How did the “Percent Effect” value turn out when `NCCO[C@H]1C[C@@H](O)C12CCN(C(=O)COc1cccc(Cl)c1)CC2` was run?
Answer: -10.97%

Question: `O=C(Nc1nccs1)N(CCO)Cc1ccsc1` was tested. Which “Percent Effect” value did it give?
Answer: -2.808%

Question: `Cc1ccc(NC(=O)N2CCCC(O)(CO)CC2)cc1Cl` (stereo unspecified) was tested. Which “Percent Effect” value did it give?
Answer: -14.19%

Question: How did the “Percent Effect” value turn out when `CCC(C)c1noc(C2CCN(C(=O)c3cccnc3)CC2)n1` (stereo unspecified) was run?
Answer: -14.35%

Question: `CCc1ccccc1NC(=O)C1CN(C(C)=O)C1` was tested. Which “Percent Effect” value did it give?
Answer: 6.296%

Question: For `CNC(=O)c1cnc2n1CCN(Cc1cccnc1)C2.O=C(O)C(F)(F)F.O=C(O)C(F)(F)F.O=C(O)C(F)(F)F`, which “Percent Effect” value is on record?
Answer: 0.3449%

Question: Which “Percent Effect” value does the source give for `Cc1nc(O)cc(C2CCCN2CCO)n1` (stereo unspecified) here?
Answer: 112.5%

Question: How did the “Percent Effect” value turn out when `CC(C)c1nnc(N2C[C@@H]3CC[C@H](C2)N(CC2CCC2)C3)s1` was run?
Answer: 78.31%

Question: How did the “Percent Effect” value turn out when `Cc1cc(C(=O)N2CCc3[nH]nc(-c4ccc5c(c4)OCO5)c3C2)no1` was run?
Answer: -8.548%

Question: How did the “Percent Effect” value turn out when `CC1(C)OC(=O)N(CC(=O)N2CCC(c3ccccc3Cl)C2)C1=O` (stereo unspecified) was run?
Answer: 91.31%

Question: For `Cc1nc(C)c(CN2CCOC[C@H](Oc3ccc(S(C)(=O)=O)cc3)C2)s1`, which “Percent Effect” value is on record?
Answer: -11.23%

Question: How did the “Percent Effect” value turn out when `CCOCCN1CCC(c2cnccn2)CC1` was run?
Answer: 103.5%

Question: With `Cc1nc(C2(NCc3c(C)nn(C)c3N3CCOCC3)CCC2)no1` as the compound, how does the “Percent Effect” value read?
Answer: -14.17%

Question: With `COc1ccccc1CN1CC(O)CN(S(=O)(=O)C(C)C)CC1=O` (stereo unspecified) as the compound, how does the “Percent Effect” value read?
Answer: 100.2%

Question: For `O=C(NCc1cc2n(n1)CCCNC2)c1cn2cc(Cl)ccc2n1`, which “Percent Effect” value is on record?
Answer: -5.425%

Question: With `Cc1oc(CN(C)C(=O)c2ccc(Br)cc2)cc1C(=O)O` as the compound, how does the “Percent Effect” value read?
Answer: 5.692%

Question: How did the “Percent Effect” value turn out when `CCN1C(=O)C(c2ccccc2)CC12CCN(S(C)(=O)=O)CC2` (stereo unspecified) was run?
Answer: -8.52%

Question: Which “Percent Effect” value does the source give for `CN(CCc1ccccn1)Cc1nccn1Cc1ccccc1` here?
Answer: 8.438%

Question: Which “Percent Effect” value does the source give for `Cc1cccc(Cn2c3c(ccc2=O)CCN(Cc2ccoc2)CC3)n1.O=C(O)C(F)(F)F.O=C(O)C(F)(F)F` here?
Answer: 0.1669%

Question: For `CNc1cccc(C2CCCN(C(=O)c3cccnc3)C2)n1` (stereo unspecified), which “Percent Effect” value is on record?
Answer: 119.9%
